NadD inh: inhibitors of S. aureus NadD, primary screen, biochemical, colorimetric, uHTS | Nicotinate-nucleotide adenylyltransferase NadD (Staphylococcus aureus N315) | purified NadD enzyme, colorimetric absorbance read-out | inhibition, % at 20 µM | hit rate 0.78% among 360,000; in the data active means inhibition above about 26%
Exocytosis inh: LAMP-1 surface exposure blockers, TALL-104 cells – cell-based, flow cytometry, MLPCN library, primary screen | hit rate 0.66% among 360,000 | inhibition, % at 10 µM | TALL-104 LAMP-1 surface exposure; cells stimulated with thapsigargin and PMA | AID 651702, 2012;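 active means inhibition above about 55%, limit read from the data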
GRK2 aptamer HTS: compounds blocking aptamer binding on GRK2 – biochemical, human GRK2, bead flow cytometry, HTS, primary screen. Beta-adrenergic receptor kinase 1 (Homo sapiens), P25098. FAM-aptamer displacement from GRK2. inhibition of aptamer binding, % at 10 µM. hit rate 0.59% among 330,000;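 active means inhibition of aptamer binding above 40%, roughly 3 SD of noise, on plates passing a quality check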;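 further: median bead fluorescence of bound FAM aptamer so fluorescent compounds give negative values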
Beta2AR agonist: beta2AR agonists driving receptor internalization, primary screen, cell-based, FAP fluorogen, flow cytometry; Beta-2 adrenergic receptor (Homo sapiens), P07550; Am2.2-beta2AR cells; response, % (no concentration beside the values); hit rate 0.43% among 340,000;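 active means response above a set limit, near 3 SD of response in nonfluorescent compounds, cut at about 42% in these data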
PP1 counter: PP1-alpha phosphatase inhibitors, primary screen, counter-screen for PP5 inhibitor project, biochemical, fluorescence, OMFP substrate, single point | hit rate 0.9% among 320,000 | purified PP1alpha | Serine/threonine-protein phosphatase PP1-alpha catalytic subunit (Homo sapiens), P62136 | AID 2235, 2010 | inhibition, % at 6.7 µM;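 active means inhibition above the mean inhibition of all tested compounds plus 3 SD, computed separately for each screening campaign, cut at about 15% in these data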
Target sequence (P62136 whole entry, looked up): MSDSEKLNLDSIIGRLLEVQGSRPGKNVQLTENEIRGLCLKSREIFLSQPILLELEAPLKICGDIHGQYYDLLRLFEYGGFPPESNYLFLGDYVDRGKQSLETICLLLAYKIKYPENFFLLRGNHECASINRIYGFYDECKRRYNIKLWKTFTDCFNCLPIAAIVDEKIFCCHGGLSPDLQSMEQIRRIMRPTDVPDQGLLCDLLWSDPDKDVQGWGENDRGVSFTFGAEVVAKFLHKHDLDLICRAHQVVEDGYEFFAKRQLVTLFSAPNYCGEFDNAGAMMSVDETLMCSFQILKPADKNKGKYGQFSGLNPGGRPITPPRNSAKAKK
PP1 inh confirm: PP1 phosphatase inhibitors, confirmation, biochemical, fluorescence, OMFP substrate, triplicate; shares compounds with PP1 counter; inhibition, % at 6.7 µM; hit rate 52% among 1,900; purified PP1alpha; AID 2358, 2010;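 active means mean PP1 inhibition above a set limit taken from the earlier primary screen, cut at about 15% in these data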
PP5 counter: PP5 phosphatase inhibition by PP1 hits, confirmation, counter-screen for PP1 inhibitor project, biochemical, fluorescence, triplicate; shares compounds with PP1 counter; purified PP5c, OMFP fluorescence; hit rate 4% among 1,900; inhibition, % at 6.7 µM;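 active means mean PP5 inhibition over triplicate wells above about 9.5% taken from the earlier PP1 screen, limit read from the data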
Each line names hits and unclear results; the compound was inactive in the other large screens (follow-up assays come after a bar, where shown). Hits are enriched below; roughly 2.9% of the tested compounds scored in any of these assays.

COc1ccc(C(CCNC(C)c2ccccc2)C(C)C)cc1 (configuration not stated)	none
COc1ccc(CNC(=O)CN2C(=O)NC(c3ccccc3)(c3ccccc3)C2=O)cc1	none (no result: PP1 counter)
Cc1ccc(-c2nnc(SCC(=O)N/N=C/c3ccc(C)s3)n2-c2ccc(C)cc2)cc1	PP1 counter 20 | PP1 inh confirm inactive | PP5 counter inactive
O=C(NNC(=O)c1ccccc1O)c1cccc(Br)c1	none
COc1ccccc1CNS(=O)(=O)c1c(C)cc(C)cc1C	none (no result: GRK2 aptamer HTS, Beta2AR agonist, PP1 counter)
c1ccc(Cn2nnc(CNc3ccccc3)c2-c2c(CNc3ccccc3)nnn2Cc2ccccc2)cc1	PP1 counter 23 | PP1 inh confirm inactive | PP5 counter inactive
O=C(O)c1cc(-c2ccccc2)n(-c2ccc(Cl)cc2Cl)n1	PP1 counter 38.0 | PP1 inh confirm 35.7 | PP5 counter inactive
CC1(C(=O)NCc2ccc3c(c2)OCO3)CCN1C(=O)CC1CCCC1 (configuration not stated)	none (no result: GRK2 aptamer HTS, Beta2AR agonist, PP1 counter)
Cc1noc(C)c1COC(=O)CCCc1c[nH]c2ccccc12	none
O=C(COC(=O)c1cc(Cl)ccc1O)Nc1ccccc1C(=O)NC1CC1	none (no result: PP1 counter)
Cc1ccc(S(=O)(=O)N2CCOCC2)cc1NC(=O)COC(=O)CCc1c[nH]c2ccccc12	none (no result: PP1 counter)
COc1ccccc1CNC(=O)C[n+]1ccccc1	none
N#Cc1c(-c2ccccc2)nc(SCC(=O)N2c3ccccc3Sc3ccccc32)[nH]c1=O	PP1 counter 21 | PP1 inh confirm 17 | PP5 counter inactive
COc1ccc(C[C@H]2CN3C(=NC[C@@H]3Cc3ccc(O)cc3)N2C[C@H](C)NC(=O)c2ccc(C)c(Br)c2)cc1	PP1 counter 18.1 | PP1 inh confirm inactive | PP5 counter inactive
CC(=O)c1ccc(NC(=O)N2C3CCC2CC(O)(c2cccnc2)C3)cc1 (configuration not stated)	none
Cc1cccc(COc2ccc(S(=O)(=O)N3CCOCC3)cc2[N+](=O)[O-])c1	none (no result: GRK2 aptamer HTS, PP1 counter)
COc1ccc(Nc2nccc(-c3ccc(C#N)cc3)n2)cc1	PP1 counter 20.1 | PP1 inh confirm inactive | PP5 counter inactive
O=[N+]([O-])c1cc(Cl)cc(/C=N/NC(=S)Nc2ccc(S(=O)(=O)N3CCOCC3)cc2)c1O	PP1 counter 19 | PP1 inh confirm 19 | PP5 counter inactive
CC1CC(C)CN(CC(O)COCc2ccccc2F)C1 (configuration not stated)	PP1 counter 39 | PP1 inh confirm inactive | PP5 counter inactive
COc1cnc(-c2ccccn2)nc1Sc1ccccc1Cl	PP1 counter 47 | PP1 inh confirm 51 | PP5 counter inactive
C=CC[C@@H]1C=C(C)C[C@H](C)C[C@H](OC)[C@H]2O[C@@](O)(C(=O)C(=O)N3CCCC[C@H]3C(=O)O[C@H](/C(C)=C/[C@@H]3CC[C@@H](O)[C@H](OC)C3)[C@H](C)[C@@H](O)CC1=O)[C@H](C)C[C@@H]2OC	none (no result: NadD inh, Exocytosis inh, Beta2AR agonist)
CCN(CC)C(=O)CSc1nc(N)c(C#N)c(-c2cccs2)c1C#N	none
CC(C)C(c1nnnn1C(C)(C)C)N1CCN(c2cccc(Cl)c2)CC1 (configuration not stated)	none
O=C(NCc1ccc(F)cc1)c1cccc2c1C(=O)c1ccc(N3CCC(Cc4ccccc4)CC3)cc1S2(=O)=O	none (no result: PP1 counter)
N#CCCN(C(=O)COC(=O)CCN=C1NS(=O)(=O)c2ccccc21)c1ccc(F)cc1	PP1 counter 39 | PP1 inh confirm inactive | PP5 counter inactive
N#Cc1c(-c2ccccc2)nc(SCc2ccc(Cl)cc2)[nH]c1=O	PP1 counter 18 | PP1 inh confirm inactive | PP5 counter inactive
O=C(O)c1cc(-c2ccc(Cl)cc2)n(-c2ccccc2)n1	PP1 counter 41.8 | PP1 inh confirm 43.1 | PP5 counter inactive
CCCNCc1cc(Br)ccc1OCC(=O)NCCc1ccccc1	none
Cn1nccc1C(=O)Nc1ccc2c(c1)OCO2	none
Cc1cc(/C=c2\sc3nc4ccccc4n3c2=O)c(C)n1-c1ccc(C(=O)O)cc1	none (no result: GRK2 aptamer HTS, PP1 counter)
c1ccc(-c2nnc(SCc3nc4ccccc4[nH]3)n2Cc2ccco2)nc1	none
CCC(=O)Nc1nnc(/C=C/c2ccc(OC)cc2)s1	PP1 counter 22 | PP1 inh confirm inactive | PP5 counter inactive
CC1CCCCC12NC(=O)N(CC(=O)NCC(=O)Nc1ccc(F)c(F)c1F)C2=O (configuration not stated)	none
NC(=O)CC(NC(=O)Cc1ccc(Br)cc1)c1ccc(NCCc2ccccc2F)c([N+](=O)[O-])c1 (configuration not stated)	PP1 counter 24 | PP1 inh confirm 25 | PP5 counter inactive
COc1ccc(C(=O)Oc2cc3c4c(c2)C(C)=CC(C)(C)N4C(=O)C3=O)cc1OC	none
Cc1c(NC(=O)c2cccc(NC(=O)COc3ccc(C#N)cc3)c2)c(=O)n(-c2ccccc2)n1C	none (no result: GRK2 aptamer HTS, PP1 counter)
Cc1nn(CCc2nn[nH]n2)c2nc(-c3ccc(C4CCCCC4)cc3)cc(C(F)(F)F)c12	PP1 counter 18 | PP1 inh confirm 26 | PP5 counter inactive
O=C(Nc1ccc2oc(-c3ccncc3)nc2c1)c1ccc(F)cc1	none
O=C(/C=C/c1ccccc1)NC(=S)NNC(=O)Cc1cccs1	PP1 counter 24 | PP1 inh confirm 17 | PP5 counter inactive
CCc1ccc(/C=C/C(=O)c2cc(Br)ccc(=O)c2O)cc1	none
COc1ccc(C[C@H]2CN3C(=NC[C@H]3Cc3ccccc3)N2CCNC(=O)c2ccc(C)c(Br)c2)cc1	PP1 counter 18.9 | PP1 inh confirm inactive | PP5 counter inactive
COc1ccc(C(C)=O)cc1COC(=O)c1cccnc1Cl	none
Cc1ccc(S(=O)(=O)N2CCC(=O)N(C(COCc3cccc(C(F)(F)F)c3)Cc3ccccc3)CC2)cc1 (configuration not stated)	PP1 counter 20 (no result: GRK2 aptamer HTS) | PP1 inh confirm inactive | PP5 counter inactive
O=C(Nc1nnc(C2CC2)o1)c1ccc(S(=O)(=O)N2CCCCC2)cc1	PP1 counter 20 | PP1 inh confirm inactive | PP5 counter inactive
COC(=O)CCC(=O)OC1(C)C(=O)C=C2C=C(C3CC3)N(c3ccc(CO)cc3)C=C2C1=O (configuration not stated)	PP1 counter 19 (no result: NadD inh, Exocytosis inh, Beta2AR agonist) | PP1 inh confirm 20 | PP5 counter 9.9
Cc1c(C(=O)OC/C(O)=C(\C#N)c2nc3ccccc3[nH]2)oc2ccccc12	none
